Bioassay records (PubChem)
DAX1 inh-1 = NR0B1 (DAX1) inhibition. inhibition, % at 6.75 µM. HEK293 Gal4-DAX1 luciferase reporter, luminescence. P51843. hit rate 0.99% among 340,000. AID 504766;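 active = inhibition above the mean over all tested compounds plus 3 SD, cut at about 4.2% in these data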;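 note: 0% = DAX1-transfected cells with DMSO and 100% = empty-vector control cells with DMSO; inhibition shows as a rise in luminescence from relieved DAX1 repression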
Target sequence (P51843 207-470 limits assumed): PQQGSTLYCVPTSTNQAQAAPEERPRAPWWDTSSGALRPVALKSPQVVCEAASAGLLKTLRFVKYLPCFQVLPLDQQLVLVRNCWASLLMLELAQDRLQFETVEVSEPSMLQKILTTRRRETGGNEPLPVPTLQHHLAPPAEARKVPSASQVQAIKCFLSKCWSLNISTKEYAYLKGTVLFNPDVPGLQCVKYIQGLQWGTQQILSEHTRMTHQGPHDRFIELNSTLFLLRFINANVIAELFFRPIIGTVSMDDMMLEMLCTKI
DAX1 inh-2 = inhibitors of DAX1 repression of SF-1 activated StAR promoter; hit rate 1.1% among 370,000; HEK293T StAR-luciferase reporter, SF-1/DAX-1 repression relief; inhibition, % at 6.8 µM;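 active = inhibition above the mean over all tested compounds plus 3 SD, cut at about 3.6% in these data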;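 note: 0% = DAX-1 cells with DMSO and 100% = cells lacking DAX-1 with DMSO; higher inhibition means more luminescence from relief of DAX-1 repression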
hgDAF-12 ag = hgDAF-12 agonism, primary luciferase screen | activation, % at 6.8 µM | hit rate 1.8% among 370,000 | HEK293 GAL4-hgDAF12 UAS-luciferase reporter, agonist luminescence; normalized to butyrate control | AID 687014;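 active = activation above a cutoff set at the mean of all screened compounds plus 3 SD, cut at about 10% in these data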;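 note: 0% = DMSO wells and 100% = sodium butyrate wells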
FXN GAA850 act = activators of GAA850 frataxin (FXN) promoter | HEK293 lucGAA850 FXN promoter luciferase reporter, 24 h; percent of 10 µM SAHA response | activation, % at 6 µM | hit rate 0.56% among 360,000;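 active = activation above the average of all compounds screened plus 3 SD, cutoff fixed separately per campaign, cut at about 7.5% in these data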;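 note: 0% = DMSO wells and 100% = 10 µM SAHA wells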
ssDAF-12 act = activators of S. stercoralis DAF-12 nuclear receptor; HEK293 ssDAF-12/GRIP1 lit1-tk-luc reporter, luminescence; % of 3 µM dafachronic acid response; activation, % at 6.8 µM; hit rate 1% among 370,000;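 active = activation above the mean over all tested compounds plus 3 SD, cut at about 0.9% in these data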;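 note: 0% = DMSO-only wells and 100% = 3 µM delta7-dafachronic acid wells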
hcDAF12 agonist = activators of H. contortus DAF-12 nuclear receptor. HEK293 hcDAF-12 lit1-tk-luc reporter, luminescence; 0% DMSO, 100% Δ7-dafachronic acid. activation, % at 6.8 µM. hit rate 1.4% among 370,000. AID 652067;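 active = activation above the mean of all tested compounds plus 3 SD, cut at about 5.5% in these data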;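 note: 100% = response to 3 µM Δ7-dafachronic acid high control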
* hit, by the source's call. The list is not random: actives were taken first. Their share in the collection is about 4.5%.

How did O=c1[nH]c(-c2ccccc2)cnc1-c1ccccc1 do in these assays?
DAX1 inh-2: 2; hgDAF-12 ag: 11*; FXN GAA850 act: 5; ssDAF-12 act: 0; hcDAF12 agonist: 5

What do the screens show for `CCCN1CCS(=O)(=O)N(Cc2cn(Cc3ccc(C)cc3)nn2)C(C(=O)OC)C1` (stereo unspecified)?
DAX1 inh-2: 0; hgDAF-12 ag: -3; ssDAF-12 act: -1; hcDAF12 agonist: 0

How did Cc1cc(C)c2c(c1)c1nnc(SCCN3CCCCC3)nc1n2C do in these assays?
DAX1 inh-1: -2; DAX1 inh-2: 2; hgDAF-12 ag: 6; FXN GAA850 act: 4; ssDAF-12 act: 1.6*; hcDAF12 agonist: 6.1*

How did CCc1ccc(NC(=O)c2ccccc2NC(=O)C2CCCO2)cc1 (stereo unspecified) do in these assays?
DAX1 inh-1: 0; DAX1 inh-2: 2; hgDAF-12 ag: 13*; FXN GAA850 act: 7; ssDAF-12 act: 0; hcDAF12 agonist: 3

Results for Cc1ccccc1OCC(=O)NCC(c1ccco1)N1CCCCC1 (stereo unspecified) ?
DAX1 inh-1: 0; DAX1 inh-2: -1; hgDAF-12 ag: -4; FXN GAA850 act: 0; ssDAF-12 act: -1; hcDAF12 agonist: 0

Results for COc1ccc2c(c1)C[C@@H]1CC(C)(C)CN1S2(=O)=O ?
hgDAF-12 ag: 1; ssDAF-12 act: -1; hcDAF12 agonist: -1

Results for Cc1ccsc1C(=O)NNC(=S)NC1CCCCC1 ?
DAX1 inh-1: 1; DAX1 inh-2: 4.1*; hgDAF-12 ag: 4; FXN GAA850 act: 3; ssDAF-12 act: 0; hcDAF12 agonist: 0

How did O=C(Nc1ccc(F)c(Cl)c1)c1cc(C2CCCN(S(=O)(=O)c3cccc4cccnc34)C2)on1 (stereo unspecified) do in these assays?
DAX1 inh-2: -1; hgDAF-12 ag: 5; FXN GAA850 act: 1; ssDAF-12 act: -1; hcDAF12 agonist: -2

Results for COc1ccccc1C1=NOC(Cn2c(=O)c3c(ncn3C)n(C)c2=O)C1 (stereo unspecified) ?
DAX1 inh-1: 0; DAX1 inh-2: 0; hgDAF-12 ag: 1; FXN GAA850 act: 4; ssDAF-12 act: 0.9*; hcDAF12 agonist: 5

Results for N=c1c2c(ccn1CCCc1ccccc1)Oc1ccc3ccccc3c1C2c1ccccc1 (stereo unspecified) ?
hgDAF-12 ag: 1; ssDAF-12 act: -1; hcDAF12 agonist: 2

How did CSc1ccc(/C=N/NC(=O)c2ccc(O)cc2)cc1 do in these assays?
DAX1 inh-1: 2; DAX1 inh-2: 2; hgDAF-12 ag: 12*; FXN GAA850 act: 2; ssDAF-12 act: -1; hcDAF12 agonist: 3

Results for CC1Cc2ccccc2N1C(=O)c1cc2cccnc2n(C)c1=O (stereo unspecified) ?
DAX1 inh-1: 0; DAX1 inh-2: 1; hgDAF-12 ag: 3; FXN GAA850 act: 1; ssDAF-12 act: 0; hcDAF12 agonist: 5.6*

How did O=C(N/N=C/c1ccccc1[N+](=O)[O-])c1cnccn1 do in these assays?
DAX1 inh-1: 4.3*; DAX1 inh-2: 1; hgDAF-12 ag: 2; FXN GAA850 act: 3; ssDAF-12 act: 0; hcDAF12 agonist: -2

What do the screens show for `Cc1cc2nc(CSc3ccc(Cl)cc3)cc(=O)n2[nH]1`?
DAX1 inh-1: 11*; DAX1 inh-2: -1; hgDAF-12 ag: -3; FXN GAA850 act: 0; ssDAF-12 act: -1; hcDAF12 agonist: -2

Results for CCOC(=O)c1cc(C#N)c(SCc2ccc(C#N)cc2)nc1C ?
DAX1 inh-1: 0; DAX1 inh-2: 0; hgDAF-12 ag: 0; FXN GAA850 act: 0; ssDAF-12 act: 1.1*; hcDAF12 agonist: 3

Results for Cc1c(C(=O)N/N=C/c2ccc(O)c(Br)c2)sc(N)c1C#N ?
DAX1 inh-1: -1; DAX1 inh-2: 3; hgDAF-12 ag: -2; FXN GAA850 act: 5; ssDAF-12 act: -2; hcDAF12 agonist: -4

How did O=C(/C=C/c1ccccc1)Nc1ccc(N2CCCCC2)cc1 do in these assays?
DAX1 inh-1: 0; DAX1 inh-2: 2; hgDAF-12 ag: 13*; FXN GAA850 act: 4; ssDAF-12 act: 0; hcDAF12 agonist: 1

Results for CCOc1ccccc1-c1nnc(SCC(=O)NC2CC2)n1CC ?
DAX1 inh-1: 0; DAX1 inh-2: -1; hgDAF-12 ag: 3; FXN GAA850 act: -1; ssDAF-12 act: 1.1*; hcDAF12 agonist: 4

What do the screens show for `COc1ccc(N(C(=O)Cn2nnc(-c3ccccc3F)n2)C(C(=O)NCC2CCCO2)c2ccc(Cl)cc2)cc1` (stereo unspecified)?
DAX1 inh-1: 3; DAX1 inh-2: 0; hgDAF-12 ag: -1; FXN GAA850 act: 1; ssDAF-12 act: -2; hcDAF12 agonist: 1

How did O=C(N/N=C/c1cc([N+](=O)[O-])ccc1O)C1CC1 do in these assays?
DAX1 inh-1: 2; DAX1 inh-2: 0; hgDAF-12 ag: -2; FXN GAA850 act: 0; ssDAF-12 act: -2; hcDAF12 agonist: -2

How did Cc1cc(C)nc(Nc2nc3ccccc3o2)n1 do in these assays?
DAX1 inh-1: 3; DAX1 inh-2: 1; hgDAF-12 ag: 5; FXN GAA850 act: 1; ssDAF-12 act: -1; hcDAF12 agonist: 1

How did Cc1ccc2nc(C)c(C(=O)N/N=C/c3cccs3)n2c1 do in these assays?
DAX1 inh-1: -2; DAX1 inh-2: -2; hgDAF-12 ag: 12*; FXN GAA850 act: -1; ssDAF-12 act: -2; hcDAF12 agonist: 1

What do the screens show for `CC(C)c1ccc(/C=N/NC(=O)c2c(Cl)cnn2C)cc1`?
DAX1 inh-1: -1; DAX1 inh-2: 3; hgDAF-12 ag: 13*; FXN GAA850 act: 5; ssDAF-12 act: 0; hcDAF12 agonist: 1

Results for S=C(c1ccc(-c2ccc(Br)cc2)o1)N1CCCCC1 ?
DAX1 inh-1: 2; DAX1 inh-2: 3; hgDAF-12 ag: 10; FXN GAA850 act: 6; ssDAF-12 act: -1; hcDAF12 agonist: 1

Results for Cc1cc(SCC(=O)c2ccccc2)n2nc(C)nc2n1 ?
DAX1 inh-1: -1; DAX1 inh-2: 0; hgDAF-12 ag: 10; FXN GAA850 act: 2; ssDAF-12 act: 0; hcDAF12 agonist: 6.2*

What do the screens show for `COC(=O)c1cc2c(c3c4cc(F)ccc4n(C(=O)c4ccccc4)c13)C(=O)N(C1CCCCC1)C2`?
DAX1 inh-2: -1; hgDAF-12 ag: 0; ssDAF-12 act: -1; hcDAF12 agonist: 2

What do the screens show for `Cc1noc(C)c1C(=O)Nc1ccc2ccccc2c1`?
DAX1 inh-1: 0; DAX1 inh-2: -1; hgDAF-12 ag: -2; FXN GAA850 act: 4; ssDAF-12 act: -1; hcDAF12 agonist: -2

How did CC1(C(=O)N/N=C/c2ccccc2)CC1(Br)Br (stereo unspecified) do in these assays?
DAX1 inh-1: -1; DAX1 inh-2: 1; hgDAF-12 ag: -2; FXN GAA850 act: 2; ssDAF-12 act: -1; hcDAF12 agonist: 0

What do the screens show for `CCCNC(=O)Cn1c(=O)/c(=C\c2ccc(-c3ccc([N+](=O)[O-])cc3)o2)s/c1=C\C(=O)C(C)(C)C`?
DAX1 inh-1: 1; FXN GAA850 act: 0
